ChEMBL document CHEMBL1157539, “Thousands of chemical starting points for antimalarial lead identification” (Nature, 2010)
Where “and” joins values, the source holds several entries; their conditions need not be identical. Equal values may be shown once.

The compounds below were run on Plasmodium falciparum (assay: GSK_TCMDC: Inhibition of Plasmodium falciparum Dd2 in whole red blood cells, using parasite LDH activity as an index of growth. Test compounds present at 2uM).
Type: functional

Compound	Inhibition
CN(C)CCOc1cc(NC(=O)Nc2ccc(-c3ccccc3)cc2Cl)ccc1I	93%
Cl.c1ccc(Oc2ccc(Nc3ccnc4c(-c5ccccn5)cccc34)cc2)cc1	58%
O=CO.Oc1ccccc1CNCc1ccc(-c2cnc(N3CCCC(c4ccccc4)C3)nc2)cc1 (stereo not given)	84%
COc1cc2nc(NCCc3ccccc3)nc(NC(C)c3ccccc3)c2cc1OC (stereo not given)	100%
c1ccc(C2=NN=C(c3ccccn3)C3C4CC(C23)C2C3CC(c5ccccc53)C42)nc1 (stereo not given)	77%
CNC(=O)c1cc(F)c(F)cc1Nc1nc(Nc2cccc(CS(C)(=O)=O)c2)ncc1Cl.O=CO	90%
c1ccc2[nH]c(Nc3ccc(Nc4nc5ccccc5[nH]4)cc3)nc2c1	27%
CCNC(=O)c1cc(S(=O)(=O)N2CCN(c3ccccn3)CC2)cs1	94%
CC(C)c1ccc(CN2CCC(NC(=O)c3ccc(-c4cccc(Cl)c4)s3)CC2)cc1.O=C(O)C(F)(F)F	6%
CNC(=O)C(C)N(c1ccc(Cl)cc1)c1nc(C(C)(C)C)cs1 (stereo not given)	98%
COc1ccccc1N1CCN(c2cccc(F)c2C#N)CC1	59%
Cn1nc(-c2ccccc2F)c2cc(C(=O)Nc3cccnc3)sc21	82%
O=C(COc1ccc(F)cc1)NC1CCN(c2ccnc3cc(Cl)ccc23)C1.O=C(O)C(F)(F)F (stereo not given)	100%
CCOc1c(N2CCN(CCCCNC(=O)c3ccc(NC(=O)c4ccc(Cl)cc4)cc3)CC2)ccc2ccccc12.Cl	45%
COc1ccc(CCN(C)CCCCc2ccc(NC(=O)c3cccc4c(=O)c5cc(F)ccc5sc34)cc2)cc1OC	49%
Cl.N#Cc1ccc2c(c1)CN(CC[C@H]1CC[C@H](NC(=O)/C=C/c3c[nH]c4ccccc34)CC1)CC2	24% and 27%
Cn1nc(-c2ccc(NC(=O)Nc3cc(C(F)(F)F)ccc3F)c(F)c2)c2cnc(NCCCN3CCOCC3)nc21.O=C(O)C(F)(F)F	62%
CCCN(CCC)C(=O)c1cc(C(=O)N[C@@H](Cc2ccccc2)[C@H](O)CNC2CC2)cc(N2CCCCS2(=O)=O)c1	98%
CS(=O)(=O)O.c1ccc2c(CNCCCCCCNCc3c(OCC4CC4)ccc4ccccc34)c(OCC3CC3)ccc2c1	97%
Cn1cccc1C(=O)NCC(CCNc1cc(=O)c2ccccc2[nH]1)NCc1cc(Br)cc(Br)c1 (stereo not given)	52%

Compound	Inhibition
CCCCCCCN1CC[C@@H](CCCc2ccnc3ccc(OCCC4CCNCC4)cc23)[C@@H](CC)C1.Cl	100%
CCc1nc2ccc(C(=O)OC)nc2n1Cc1ccc2oc(-c3ccccc3N)c(Br)c2c1	75%
Cl.Cn1cc(Br)c(-c2cccc(Nc3ccnc4cc(-c5nccs5)ccc34)c2)n1	32%
CC(O)C1CCCCN1C(=O)c1ccc(-c2cccc(-c3nc4cc(F)ccc4[nH]3)c2)cc1 (stereo not given)	97%
COc1ccc(-c2cnc3ccc(N4CCCC4)nn23)cc1OC.O=CO	98%
Nc1nc(N)c2c(ccc3c2ccn3Cc2ccccc2)n1	94%
Cc1ccc2[nH]c3c(NCCN(C)C)ncnc3c2c1	5%
CS(=O)(=O)CCNCc1ccc(-c2ccc3c(Nc4ccc(Cl)cc4F)ccnc3c2)o1	98%
Cc1cc(C(=O)Nc2ccc3c(c2)CCN3C2CCN(Cc3cccc4cc[nH]c34)C2)no1 (stereo not given)	96%
COc1cc2ccccc2cc1CNCCCCCCNCc1cc2ccccc2cc1OC.CS(=O)(=O)O	24%
O=S(=O)(Nc1cccc(CCN2CCC(N3CCCCC3)CC2)c1)c1ccc(Cl)cc1	23%
O=C(NCCCCN1CCCC2c3cccc(O)c3CCC21)c1ccc(-c2ccccc2)cc1 (stereo not given)	4%
COc1cc(NC(=O)c2ccc(-c3ccccc3)cc2)ccc1OCCCN1CCC(c2ccccc2)CC1.Cl	30%
Cc1nc2nc(N)nc(N)c2c(C)c1Cc1ccccc1Cl.Cl	0%
CC(C)CN(c1nc(C(=O)NNC(=O)[C@H](CC2CC2)NC(=O)c2cc3cc(OCCN(C)C)ccc3o2)cs1)C1CC1	97%
O=C(Nc1ccc(CN2CCCCC2)cc1)c1ccc(COc2ccc([N+](=O)[O-])cc2)o1	0%
Clc1cc(Nc2ncnc3cc(C#C[C@H]4CCCN4)sc23)cc2nc(Cc3ccccc3)[nH]c12.O=C(O)C(F)(F)F	57%
Cl.O=C(NCCCCN1CCC(O)(c2ccc(Cl)cc2)CC1)c1ccc(Br)cc1	48%
COc1ccc(N2CCN(CCCNC(=O)c3ccc(NC(=O)c4cc(Cl)cc(Cl)c4)cc3)CC2)c(OC)c1	79%
O=C(Nc1ccc(Cl)cc1)c1ccc(CN2CCCN(Cc3ccsc3)CC2)cc1.O=C(O)C(F)(F)F	1%
